According to PubChem BioAssay AID493004 (Broad Institute, 2010):
Screen size: about 2,300 compounds; fewer than 10 were called active.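 Rule for the calls: active = Signal drops as the depositor expects, and the fitted half-maximal dose is no more than ten times the top valid tested dose; inconclusive = Poor fit, or a flat curve whose signal drops by 30% to 70%; inactive = the rest.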 A selection follows.

Experiment: growth restoration of Mot1-301 yeast on galactose, dose response, SUMO pathway inhibitor project, whole organism, S. cerevisiae, ATP luminescence, cherry-picked samples (AID 493004);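 note: more negative values mean stronger growth rescue toward the control strain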
Conditions: S. cerevisiae Mot1-301 galactose growth, 24 h, -100 = growth of slx-deleted rescue strain; series mostly up to 42 µM
In the case of Cc1ccc(CC2CC(=O)N(c3ccc4c(c3)OCCO4)C2=O)cc1 (centres undefined), the outcome is reported as “inactive”.
In the case of O=C(CCc1ccccc1)NNC(=O)c1ccc(Br)cc1, the outcome is reported as “inactive”.
With Cc1ccc(N2C(=O)C3N=NN(CC(=O)N4N=C(c5cccc6ccccc56)CC4c4ccccc4)C3C2=O)cc1 (centres undefined) the outcome was “inactive”.
With CC1CCN(Cc2nc3c(c(=O)n(C)c(=O)n3C)n2CCc2ccccc2)CC1 the outcome was “inactive”.
With COc1cc(CNCc2ccc3c(c2)OCO3)c([N+](=O)[O-])cc1OC the outcome was “inactive”.
In the case of O=C(Nc1ccccc1N1CCN(c2ccccc2)CC1)c1cccc(F)c1, the outcome is reported as “inactive”.
With N#CC(C#N)=CN=c1ccn(Cc2ccc(Cl)cc2Cl)cc1 the outcome was “inactive”.
For Cc1cccc(C)c1NC(=O)C(Cl)C(=O)c1ccccc1 (centres undefined), the outcome was “inactive”.
For Cc1cc(C)cc(NC(=O)C2CCCN(S(=O)(=O)c3ccc4[nH]c(=O)ccc4c3)C2)c1 (centres undefined), the outcome was “inactive”.
With Cc1cc(Br)ccc1NC(=O)c1cnc(N2CCN(c3ccccn3)CC2)c2ccccc12 the outcome was “inactive”.
With Cc1ccc2c(c1)C(O)(CC(=O)c1cccnc1)C(=O)N2 (centres undefined) the outcome was “inactive”.
With COc1ccc(OCCC(=O)c2ccc(OC)cc2)cc1 the outcome was “inactive”.
With CCN(CC)C(=O)CSc1nnc(CNc2ccc(F)cc2)n1Cc1ccco1 the outcome was “inactive”.
With O=Cc1ccc(Oc2cccc(C(F)(F)F)c2)nc1 the outcome was “inactive”.
With Cc1cc(C)cc(C(=O)NC(CC(N)=O)c2ccc(N3CCC(N4CCCCC4)CC3)c([N+](=O)[O-])c2)c1 (centres undefined) the outcome was “inactive”.
For CCCC(=O)N(CCN1CCOCC1)c1nc2ccc(OCC)cc2s1, the outcome was “inactive”.
In the case of CC1=CC(=O)C=CC1(C)C(Cl)(Cl)Cl (centres undefined), the outcome is reported as “inactive”.
With CCc1nc2ccccc2c(C(=O)OC2CCCCC2=O)c1C (centres undefined) the outcome was “inactive”.
For COC(=O)c1cc2occc2n1Cc1nc(-c2ccccc2C)oc1C, the outcome was “inactive”.
For CCC(C)[C@H]1COCCS(=O)(=O)N1Cc1ccc(C)cc1 (some centres undefined), the outcome was “inactive”.
In the case of Cc1nc2sc(C(c3ccco3)N3CCOCC3)c(O)n2n1 (centres undefined), the outcome is reported as “inactive”.
In the case of COc1ccc(S(=O)(=O)N2CCOC2CNC(=O)C(=O)NCc2ccncc2)cc1C (centres undefined), the outcome is reported as “inactive”.
With O=C(NNS(=O)(=O)c1c(F)cc(F)c(Cl)c1F)C12CC3CC(CC(C3)C1)C2 the outcome was “inactive”.
In the case of CCn1c(SCC(=O)N/N=C/c2ccccc2OCC(=O)O)nnc1-c1ccc(C(C)(C)C)cc1, the outcome is reported as “inactive”.
For C=C(Cl)COC(=O)C1C2C=CC(C2)C1C(=O)O (centres undefined), the outcome was “inactive”.
In the case of CCOc1ccc(N(CC)S(=O)(=O)c2cccc3nsnc23)cc1, the outcome is reported as “inactive”.
With CCC(CC)C(=O)Nc1ccc(S(=O)(=O)Nc2nccs2)cc1 the outcome was “inactive”.
For O=c1c2c(ncn1Cc1ccccc1)nc1n2CCC1, the outcome was “inactive”.
With Cc1ccc(S(=O)(=O)CCC(=O)OCC(=O)N(C)C2CCS(=O)(=O)C2)cc1 (centres undefined) the outcome was “inactive”.
For COc1cc(C(=O)OCC(=O)NC(C)CCc2ccccc2)cc(OC)c1OC (centres undefined), the outcome was “inactive”.
In the case of O=C(NCc1ccccc1Cl)C(=O)NCC1CCCN1S(=O)(=O)c1cccs1 (centres undefined), the outcome is reported as “inactive”.
In the case of COc1cccc(NC(=O)c2nn(C34CC5CC(CC(C5)C3)C4)cc2[N+](=O)[O-])c1, the outcome is reported as “inactive”.
With CC(C)n1c(O)c(N=Nc2ccccn2)c2ccccc21 the outcome was “inactive”.
With CCCCC1=CC2=CC(=O)C(C)(OC(=O)CC)C(=O)C2=CN1CCCOC(C)C (centres undefined) the outcome was “inactive”.
In the case of Cc1ccc(Nc2cc(C)nc3c(C)ccc([N+](=O)[O-])c23)cc1, the outcome is reported as “inactive”.
In the case of CCC1(CC)NC(=O)N(CC(=O)OCC(=O)NC(=O)c2ccccc2)C1=O, the outcome is reported as “inactive”.
For CCN1CCCC1CNC(=O)Cn1cnc2ccc(S(=O)(=O)N3CCC(C)CC3)cc2c1=O (centres undefined), the outcome was “inactive”.
With CN(C)/C(CN1CCCCC1)=C1\N=C(c2ccccc2)OC1=O the outcome was “inactive”.
In the case of COC(=O)c1sccc1NC(=O)CC1C(=O)NCCN1C(=O)Nc1ccc(F)cc1F (centres undefined), the outcome is reported as “inactive”.
In the case of COc1cc(NC(=O)C2=CC(c3ccco3)=NS(=O)(=O)N2C)cc(OC)c1OC, the outcome is reported as “inactive”.
In the case of CN(C)C(=O)c1coc2nc3ccccc3nc12, the outcome is reported as “inactive”.
For O=C(Nc1nccs1)C1CCN(S(=O)(=O)c2ccc(Cl)c(C(F)(F)F)c2)CC1, the outcome was “inactive”.
For Cc1cccc(-[n+]2c(-c3cccc(Br)c3)[nH]c3nc4ccccc4nc32)c1, the outcome was “inactive”.
In the case of COCCCN1C(=O)c2ccc(C(=O)Nc3ccc(OC)cc3OC)cc2C1=O, the outcome is reported as “inactive”.
With COc1ccc(/C=C(\C#N)C(=O)NCCCn2ccnc2)cc1 the outcome was “inactive”.
With Cn1c(C(=O)NCCc2ccsc2)cc2c(=O)n(C)c3ccccc3c21 the outcome was “inactive”.
With CN(NC(=O)c1ccccc1F)c1nc(C(F)(F)F)nc2ccccc12 the outcome was “inactive”.
For Cc1cc(C)c2c(Cn3ccnc3)cc(=O)oc2c1, the outcome was “inactive”.
In the case of COc1ccc(-c2cn(-c3ccc(C)cc3)c(=O)n2CC(=O)Nc2ccc(OC)c(OC)c2)cc1, the outcome is reported as “inactive”.
In the case of O=C1CCC(=O)N1CCOP1(=O)COc2ccccc2OC1, the outcome is reported as “inactive”.
For CCOc1ccc(C(C(=O)NC2CCCC2)N(C(=O)c2snc(C(N)=O)c2N)C2CCCC2)cc1 (centres undefined), the outcome was “inactive”.
For Cc1ccc(O)c(CNc2nc3ccccc3n2C)c1, the outcome was “inactive”.
For NC(=O)c1cc(S(=O)(=O)N2CCCC2)ccc1OCc1ccc(F)cc1, the outcome was “inactive”.
In the case of COc1ccccc1CSc1ncc(-c2ccc([N+](=O)[O-])cc2)[nH]1, the outcome is reported as “inactive”.
With O=C(CP(=O)(c1ccccc1)c1ccccc1)N1CCOCC1 the outcome was “inactive”.
In the case of N#CC1=C(N)Oc2n[nH]c(CSc3ccccc3)c2C12C(=O)Nc1ccccc12 (centres undefined), the outcome is reported as “inactive”.
With COc1ccc(OC)c2c(N)c(C#N)c(C(F)(F)C(F)(F)F)nc12 the outcome was “inactive”.
With COCCNC(=O)C(c1ccc(C)cc1)N(C(=O)CCC(=O)Nc1ccccn1)c1cccc(C)c1 (centres undefined) the outcome was “inactive”.
With CC(C)c1cc(C(=O)N/N=C/C(Br)=C/c2ccccc2)n[nH]1 the outcome was “inactive”.
In the case of CCCc1cc(=S)n2c([nH]c3ccccc32)c1C#N, the outcome is reported as “inactive”.
In the case of CCOc1ccc(Cn2c(SCCCCC#N)nc3c2c(=O)n(C)c(=O)n3C)cc1OCC, the outcome is reported as “inactive”.
With COc1cccc(-n2c(SCC(=O)NC3CCCCC3)nc3n[nH]c(C)c3c2=N)c1 the outcome was “inactive”.
For Cc1ccc(C)c(S(=O)(=O)n2cnc3ccccc32)c1, the outcome was “inactive”.
With COc1ccc(C(=O)OCC(=O)c2ccc(C)c(S(=O)(=O)N3CCOCC3)c2)cc1OC the outcome was “inactive”.
In the case of Cc1cccc(N(C(=O)c2ccc(CN3CCOCC3)o2)C(C(=O)NC2CCCCC2)c2ccc(F)cc2)c1 (centres undefined), the outcome is reported as “inactive”.
In the case of O=C(NC1CCCCC1)c1ccc2c(=O)n(CC3CCCO3)c(=O)[nH]c2c1 (centres undefined), the outcome is reported as “inactive”.
For CCOCCCNCc1ccc(OCc2ccc(F)cc2)c(OC)c1, the outcome was “inactive”.
For COc1cccc(CN(C)CC2CCCN(CCc3ccc(Cl)cc3)C2)c1OC (centres undefined), the outcome was “inactive”.
In the case of COc1cccc(OC)c1C(=O)Nc1ccc2c(c1)n(C)c(=O)n2C, the outcome is reported as “inactive”.
With COC(=O)/C=C\C(=O)Nc1cccc([N+](=O)[O-])c1 the outcome was “inactive”.
In the case of CC(C)Cc1nc(N2CCOCC2)c(C#N)c2c1CCC2, the outcome is reported as “inactive”.
For COc1ccc(-c2[nH]nc3c2C(c2ccncc2)C(C#N)=C(N)O3)cc1 (centres undefined), the outcome was “inactive”.
In the case of COc1cc(CN2CCNC(=O)C2CC(=O)NCCc2ncccc2C)cc(OC)c1 (centres undefined), the outcome is reported as “inactive”.
In the case of CC(C)CCNC(=O)Cn1c(=O)oc2cc(S(=O)(=O)N3CC(C)CC(C)C3)ccc21 (centres undefined), the outcome is reported as “inactive”.
With CCc1cc2c(=O)c(-c3ccc(F)cc3)c(C(F)(F)F)oc2cc1OCC(=O)O the outcome was “inactive”.
In the case of CCc1c(C)nc(N2CCN(Cc3ccccc3)CC2)[nH]c1=O, the outcome is reported as “inactive”.
For Cc1cc(C)c(OCC(=O)N/N=C/c2ccco2)c(C)c1, the outcome was “inactive”.
In the case of CC1=NC2(CCCc3c2no[n+]3[O-])N(O)C1(C)C (centres undefined), the outcome is reported as “inactive”.
For CCCCC(=O)N/N=C(\C)CC(=O)Nc1cc(Cl)ccc1OC, the outcome was “inactive”.
For CC(NC(=O)c1ccc(Cl)cc1)C(=O)N1CCCCC1 (centres undefined), the outcome was “inactive”.
In the case of CCc1ccccc1NC1c2ccccc2C(=O)N1c1cccnc1 (centres undefined), the outcome is reported as “inactive”.
For COc1ccccc1N1CCN(C(=O)C(=O)N/N=C/c2ccccc2F)CC1, the outcome was “inactive”.
With N#CC1=C(N)OC2=C(C(=O)CCC2)C1C1CC=CCC1 (centres undefined) the outcome was “inactive”.
For Cc1cc(C)c2nc(-c3cccnc3)cc(C(=O)Nc3ccc(S(=O)(=O)Nc4onc(C)c4C)cc3)c2c1, the outcome was “inactive”.
With CSc1nc2ccc(NC(=O)c3c(F)cccc3F)cc2s1 the outcome was “inactive”.
In the case of COc1ccccc1/C=C/C(=O)NC(=S)N1CCOCC1, the outcome is reported as “inactive”.
With CCCCNC(=O)c1ccccc1NC(=O)C1=C(C)OCCS1 the outcome was “inactive”.
With C=CCC(NCCCO)c1cccc(OC)c1OC (centres undefined) the outcome was “inactive”.
For O=C(OC1CCOC1=O)c1cccc(S(=O)(=O)Nc2ccc(F)cc2)c1 (centres undefined), the outcome was “inactive”.
In the case of CCOC(=O)C1(Cc2cccc(OC)c2)CCCN(S(=O)(=O)c2cccnc2)C1 (centres undefined), the outcome is reported as “inactive”.
For Cc1ccc(S(=O)(=O)N2[C@@H](c3ccc(Br)cc3)C(C(=O)O)=C[C@H]2CC2CCCC2)cc1, the outcome was “inactive”.
With CCN(CC)C(=O)CSC(Nc1cccc(F)c1)=C(C#N)C#N the outcome was “inactive”.
With Cc1ccc(NC(=O)Nc2cccc(C(F)(F)F)c2)nc1 the outcome was “inactive”.
For O=C(NCC(=O)N(c1ccccc1)C(C(=O)NCC1CCCO1)c1ccccc1)c1cccs1 (centres undefined), the outcome was “inactive”.
With O=C(CSCc1ccc(Cl)cc1)N1CCCCC1 the outcome was “inactive”.
With O=C1CC(c2ccccc2)C(=O)N1c1cccc(O)c1 (centres undefined) the outcome was “inactive”.
With Cc1nn(CCOc2ccccc2)c(=O)n1-c1ccccc1F the outcome was “inactive”.
In the case of Oc1c(Cl)cc(Cl)c(Cl)c1Cc1c(O)c(Cl)cc(Cl)c1Cl, the outcome is reported as “inactive”.
For CC(Oc1ccccc1[N+](=O)[O-])C(=O)N/N=C/c1ccoc1 (centres undefined), the outcome was “inactive”.
